Legend:
[1] = target: Dual specificity protein kinase TTK (Homo sapiens) (UniProt P33981); conditions: at 0.1 µM
[2] = tested on: Receptor-type tyrosine-protein kinase FLT3 (Homo sapiens), P36888 [D835Y]; conditions: at 1 µM
[3] = target: Vascular endothelial growth factor receptor 3 (Homo sapiens) (UniProt P35916); conditions: at 0.1 µM
[4] = target: Vascular endothelial growth factor receptor 3 (Homo sapiens) (UniProt P35916); conditions: at 1 µM
[5] = target: Macrophage colony-stimulating factor 1 receptor (Homo sapiens) (UniProt P07333); conditions: at 0.1 µM
[6] = target: Macrophage colony-stimulating factor 1 receptor (Homo sapiens) (UniProt P07333); conditions: at 1 µM
[7] = target: Tyrosine-protein kinase Fyn (Homo sapiens) (UniProt P06241); conditions: at 0.1 µM
[8] = target: Tyrosine-protein kinase Fyn (Homo sapiens) (UniProt P06241); conditions: at 1 µM
[9] = target: Tyrosine-protein kinase HCK (Homo sapiens) (UniProt P08631); conditions: at 0.1 µM
[10] = target: Tyrosine-protein kinase HCK (Homo sapiens) (UniProt P08631); conditions: at 1 µM
[11] = target: Insulin-like growth factor 1 receptor (Homo sapiens) (UniProt P08069); conditions: at 0.1 µM
[12] = target: Insulin-like growth factor 1 receptor (Homo sapiens) (UniProt P08069); conditions: at 1 µM
[13] = target: Insulin receptor (Homo sapiens) (UniProt P06213); conditions: at 0.1 µM
[14] = target: Insulin receptor (Homo sapiens) (UniProt P06213); conditions: at 1 µM
[15] = target: Insulin receptor-related protein (Homo sapiens) (UniProt P14616); conditions: at 0.1 µM
[16] = target: Insulin receptor-related protein (Homo sapiens) (UniProt P14616); conditions: at 1 µM
[17] = target: Tyrosine-protein kinase ITK/TSK (Homo sapiens) (UniProt Q08881); conditions: at 0.1 µM
[18] = target: Tyrosine-protein kinase ITK/TSK (Homo sapiens) (UniProt Q08881); conditions: at 1 µM
[19] = target: Tyrosine-protein kinase JAK1 (Homo sapiens) (UniProt P23458); conditions: at 0.1 µM
[20] = target: Tyrosine-protein kinase JAK1 (Homo sapiens) (UniProt P23458); conditions: at 1 µM
[21] = target: Tyrosine-protein kinase JAK2 (Homo sapiens) (UniProt O60674); conditions: at 0.1 µM
[22] = target: Tyrosine-protein kinase JAK2 (Homo sapiens) (UniProt O60674); conditions: at 1 µM
[23] = target: Tyrosine-protein kinase JAK3 (Homo sapiens) (UniProt P52333); conditions: at 0.1 µM
[24] = target: Tyrosine-protein kinase JAK3 (Homo sapiens) (UniProt P52333); conditions: at 1 µM
[25] = target: Vascular endothelial growth factor receptor 2 (Homo sapiens) (UniProt P35968); conditions: at 0.1 µM
[26] = target: Vascular endothelial growth factor receptor 2 (Homo sapiens) (UniProt P35968); conditions: at 1 µM
[27] = target: Mast/stem cell growth factor receptor Kit (Homo sapiens) (UniProt P10721); conditions: at 0.1 µM
[28] = target: Mast/stem cell growth factor receptor Kit (Homo sapiens) (UniProt P10721); conditions: at 1 µM
[29] = tested on: Mast/stem cell growth factor receptor Kit (Homo sapiens), P10721 [D816V]; conditions: at 0.1 µM
[30] = tested on: Mast/stem cell growth factor receptor Kit (Homo sapiens), P10721 [D816V]; conditions: at 1 µM
[31] = tested on: Mast/stem cell growth factor receptor Kit (Homo sapiens), P10721 [T670I]; conditions: at 0.1 µM
[32] = tested on: Mast/stem cell growth factor receptor Kit (Homo sapiens), P10721 [T670I]; conditions: at 1 µM
[33] = tested on: Mast/stem cell growth factor receptor Kit (Homo sapiens), P10721 [V560G]; conditions: at 0.1 µM
[34] = tested on: Mast/stem cell growth factor receptor Kit (Homo sapiens), P10721 [V560G]; conditions: at 1 µM
[35] = target: Tyrosine-protein kinase Lck (Homo sapiens) (UniProt P06239); conditions: at 0.1 µM
[36] = target: Tyrosine-protein kinase Lck (Homo sapiens) (UniProt P06239); conditions: at 1 µM
[37] = target: Leukocyte tyrosine kinase receptor (Homo sapiens) (UniProt P29376); conditions: at 0.1 µM
[38] = target: Leukocyte tyrosine kinase receptor (Homo sapiens) (UniProt P29376); conditions: at 1 µM
[39] = target: Tyrosine-protein kinase Lyn (Homo sapiens) (UniProt P07948); conditions: at 0.1 µM
[40] = target: Tyrosine-protein kinase Lyn (Homo sapiens) (UniProt P07948); conditions: at 1 µM
[41] = target: Tyrosine-protein kinase Lyn (Homo sapiens) (UniProt P07948); conditions: at 0.1 µM; remark: listed apart in the source
[42] = target: Tyrosine-protein kinase Lyn (Homo sapiens) (UniProt P07948); conditions: at 1 µM; remark: listed apart in the source
[43] = target: Tyrosine-protein kinase Mer (Homo sapiens) (UniProt Q12866); conditions: at 0.1 µM
[44] = target: Tyrosine-protein kinase Mer (Homo sapiens) (UniProt Q12866); conditions: at 1 µM
[45] = target: Hepatocyte growth factor receptor (Homo sapiens) (UniProt P08581); conditions: at 0.1 µM
[46] = target: Hepatocyte growth factor receptor (Homo sapiens) (UniProt P08581); conditions: at 1 µM
[47] = target: Muscle, skeletal receptor tyrosine-protein kinase (Homo sapiens) (UniProt O15146); conditions: at 0.1 µM
[48] = target: Muscle, skeletal receptor tyrosine-protein kinase (Homo sapiens) (UniProt O15146); conditions: at 1 µM
[49] = target: Platelet-derived growth factor receptor alpha (Homo sapiens) (UniProt P16234); conditions: at 0.1 µM
[50] = target: Platelet-derived growth factor receptor alpha (Homo sapiens) (UniProt P16234); conditions: at 1 µM
[51] = tested on: Platelet-derived growth factor receptor alpha (Homo sapiens), P16234 [D842V]; conditions: at 0.1 µM
[52] = tested on: Platelet-derived growth factor receptor alpha (Homo sapiens), P16234 [D842V]; conditions: at 1 µM
[53] = tested on: Platelet-derived growth factor receptor alpha (Homo sapiens), P16234 [T674I]; conditions: at 0.1 µM
[54] = tested on: Platelet-derived growth factor receptor alpha (Homo sapiens), P16234 [T674I]; conditions: at 1 µM
[55] = tested on: Platelet-derived growth factor receptor alpha (Homo sapiens), P16234 [V561D]; conditions: at 0.1 µM
[56] = tested on: Platelet-derived growth factor receptor alpha (Homo sapiens), P16234 [V561D]; conditions: at 1 µM

Sequence of Tyrosine-protein kinase Lyn (Homo sapiens) (P07948 2-512 limits assumed): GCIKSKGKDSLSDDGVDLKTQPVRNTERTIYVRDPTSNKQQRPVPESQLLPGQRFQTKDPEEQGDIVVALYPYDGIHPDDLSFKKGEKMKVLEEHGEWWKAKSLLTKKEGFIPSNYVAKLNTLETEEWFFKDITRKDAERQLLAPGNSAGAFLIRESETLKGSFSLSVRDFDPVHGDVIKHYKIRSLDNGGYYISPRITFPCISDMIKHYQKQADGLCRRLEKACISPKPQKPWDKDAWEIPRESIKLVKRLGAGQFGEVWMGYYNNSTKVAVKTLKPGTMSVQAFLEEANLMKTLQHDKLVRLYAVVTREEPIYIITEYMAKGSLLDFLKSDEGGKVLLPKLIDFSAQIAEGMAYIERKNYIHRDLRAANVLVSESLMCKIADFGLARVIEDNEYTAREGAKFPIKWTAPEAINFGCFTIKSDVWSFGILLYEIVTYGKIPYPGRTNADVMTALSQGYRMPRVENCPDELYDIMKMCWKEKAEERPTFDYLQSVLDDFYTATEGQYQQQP
Sequence of Vascular endothelial growth factor receptor 3 (Homo sapiens) (P35916 whole entry): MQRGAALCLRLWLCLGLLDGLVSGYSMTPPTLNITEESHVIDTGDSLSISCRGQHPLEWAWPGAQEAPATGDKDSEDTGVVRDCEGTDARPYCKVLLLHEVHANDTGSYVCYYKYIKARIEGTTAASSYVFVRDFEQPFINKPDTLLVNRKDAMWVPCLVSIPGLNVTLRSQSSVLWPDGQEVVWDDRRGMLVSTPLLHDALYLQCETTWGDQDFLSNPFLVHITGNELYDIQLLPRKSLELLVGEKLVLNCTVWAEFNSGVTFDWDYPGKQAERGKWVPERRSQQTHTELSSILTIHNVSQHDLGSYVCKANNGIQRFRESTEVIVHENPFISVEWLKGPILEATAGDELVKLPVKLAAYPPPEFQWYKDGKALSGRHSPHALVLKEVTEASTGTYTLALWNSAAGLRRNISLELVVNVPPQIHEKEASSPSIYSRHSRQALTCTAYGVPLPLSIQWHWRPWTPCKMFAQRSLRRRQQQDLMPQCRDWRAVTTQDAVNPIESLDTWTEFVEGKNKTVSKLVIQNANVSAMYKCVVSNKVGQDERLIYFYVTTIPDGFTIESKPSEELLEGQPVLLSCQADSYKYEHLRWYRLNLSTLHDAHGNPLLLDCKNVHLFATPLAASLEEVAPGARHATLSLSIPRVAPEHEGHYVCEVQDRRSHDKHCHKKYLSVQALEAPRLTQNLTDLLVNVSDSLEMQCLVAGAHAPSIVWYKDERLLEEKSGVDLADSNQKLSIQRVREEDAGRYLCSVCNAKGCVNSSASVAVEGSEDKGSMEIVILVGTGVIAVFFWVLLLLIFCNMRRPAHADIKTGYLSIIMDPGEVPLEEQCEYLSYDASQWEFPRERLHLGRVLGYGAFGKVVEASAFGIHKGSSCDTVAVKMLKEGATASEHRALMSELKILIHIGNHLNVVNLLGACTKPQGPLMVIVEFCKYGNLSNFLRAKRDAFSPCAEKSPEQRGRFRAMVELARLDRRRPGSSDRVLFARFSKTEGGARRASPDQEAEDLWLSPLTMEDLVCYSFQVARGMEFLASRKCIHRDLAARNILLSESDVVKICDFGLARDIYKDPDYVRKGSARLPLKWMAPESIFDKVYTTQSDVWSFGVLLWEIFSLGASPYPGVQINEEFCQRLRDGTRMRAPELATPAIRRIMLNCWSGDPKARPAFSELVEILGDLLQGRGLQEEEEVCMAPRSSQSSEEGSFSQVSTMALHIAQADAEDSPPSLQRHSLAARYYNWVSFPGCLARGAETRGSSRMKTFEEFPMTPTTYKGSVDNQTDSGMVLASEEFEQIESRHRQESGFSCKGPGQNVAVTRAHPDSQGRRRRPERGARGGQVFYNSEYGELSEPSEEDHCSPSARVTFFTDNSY
Sequence of Leukocyte tyrosine kinase receptor (Homo sapiens) (P29376 whole entry): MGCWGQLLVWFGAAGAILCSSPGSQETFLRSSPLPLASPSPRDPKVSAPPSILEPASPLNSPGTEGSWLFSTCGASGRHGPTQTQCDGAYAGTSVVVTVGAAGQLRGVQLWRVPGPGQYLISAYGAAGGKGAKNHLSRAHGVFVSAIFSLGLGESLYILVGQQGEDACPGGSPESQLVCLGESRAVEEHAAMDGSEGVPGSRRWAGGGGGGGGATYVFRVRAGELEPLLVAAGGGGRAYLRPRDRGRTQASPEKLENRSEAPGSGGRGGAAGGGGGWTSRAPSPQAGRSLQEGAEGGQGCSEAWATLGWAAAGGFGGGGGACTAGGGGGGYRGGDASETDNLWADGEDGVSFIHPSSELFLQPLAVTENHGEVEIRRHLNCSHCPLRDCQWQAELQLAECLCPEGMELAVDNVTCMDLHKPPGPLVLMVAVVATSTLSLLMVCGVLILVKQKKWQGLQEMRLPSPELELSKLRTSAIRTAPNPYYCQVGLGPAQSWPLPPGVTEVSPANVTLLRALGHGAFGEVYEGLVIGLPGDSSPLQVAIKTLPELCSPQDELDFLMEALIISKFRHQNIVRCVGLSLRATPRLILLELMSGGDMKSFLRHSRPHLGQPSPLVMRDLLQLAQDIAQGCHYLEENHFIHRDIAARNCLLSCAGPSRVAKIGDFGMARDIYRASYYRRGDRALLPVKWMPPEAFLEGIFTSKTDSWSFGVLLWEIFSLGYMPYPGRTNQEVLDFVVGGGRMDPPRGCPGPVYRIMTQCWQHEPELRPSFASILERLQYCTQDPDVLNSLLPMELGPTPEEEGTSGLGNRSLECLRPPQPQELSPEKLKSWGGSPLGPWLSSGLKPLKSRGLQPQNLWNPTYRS
Sequence of Tyrosine-protein kinase JAK3 (Homo sapiens) (P52333 whole entry): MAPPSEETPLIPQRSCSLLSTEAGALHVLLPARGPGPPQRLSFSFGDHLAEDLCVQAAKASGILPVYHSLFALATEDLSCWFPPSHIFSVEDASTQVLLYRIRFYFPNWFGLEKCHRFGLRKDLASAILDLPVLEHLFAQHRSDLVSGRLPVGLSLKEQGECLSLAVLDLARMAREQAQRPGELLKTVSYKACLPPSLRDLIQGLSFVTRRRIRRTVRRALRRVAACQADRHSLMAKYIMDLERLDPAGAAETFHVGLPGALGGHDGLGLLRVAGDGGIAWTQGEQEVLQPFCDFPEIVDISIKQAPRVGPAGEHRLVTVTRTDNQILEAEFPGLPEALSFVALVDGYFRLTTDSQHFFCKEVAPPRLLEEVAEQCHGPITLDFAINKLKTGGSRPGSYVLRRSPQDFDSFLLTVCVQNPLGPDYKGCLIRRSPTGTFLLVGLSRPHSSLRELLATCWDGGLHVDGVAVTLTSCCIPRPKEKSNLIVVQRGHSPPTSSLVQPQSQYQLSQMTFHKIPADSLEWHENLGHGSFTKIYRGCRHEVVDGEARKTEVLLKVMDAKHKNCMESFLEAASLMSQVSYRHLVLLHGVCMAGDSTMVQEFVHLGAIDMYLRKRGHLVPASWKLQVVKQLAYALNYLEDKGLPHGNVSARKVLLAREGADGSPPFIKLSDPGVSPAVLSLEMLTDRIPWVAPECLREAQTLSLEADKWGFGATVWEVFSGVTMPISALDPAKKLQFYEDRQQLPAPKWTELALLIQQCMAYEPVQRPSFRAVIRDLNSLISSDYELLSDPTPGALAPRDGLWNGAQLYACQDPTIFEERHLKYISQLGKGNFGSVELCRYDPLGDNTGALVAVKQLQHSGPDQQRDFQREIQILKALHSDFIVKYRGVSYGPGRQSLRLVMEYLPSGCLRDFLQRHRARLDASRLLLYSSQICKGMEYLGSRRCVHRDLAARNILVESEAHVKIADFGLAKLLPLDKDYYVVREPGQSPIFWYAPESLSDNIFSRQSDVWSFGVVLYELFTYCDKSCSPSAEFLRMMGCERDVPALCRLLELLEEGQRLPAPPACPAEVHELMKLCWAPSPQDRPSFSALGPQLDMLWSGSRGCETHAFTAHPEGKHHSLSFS
Sequence of Platelet-derived growth factor receptor alpha (Homo sapiens) (P16234 whole entry): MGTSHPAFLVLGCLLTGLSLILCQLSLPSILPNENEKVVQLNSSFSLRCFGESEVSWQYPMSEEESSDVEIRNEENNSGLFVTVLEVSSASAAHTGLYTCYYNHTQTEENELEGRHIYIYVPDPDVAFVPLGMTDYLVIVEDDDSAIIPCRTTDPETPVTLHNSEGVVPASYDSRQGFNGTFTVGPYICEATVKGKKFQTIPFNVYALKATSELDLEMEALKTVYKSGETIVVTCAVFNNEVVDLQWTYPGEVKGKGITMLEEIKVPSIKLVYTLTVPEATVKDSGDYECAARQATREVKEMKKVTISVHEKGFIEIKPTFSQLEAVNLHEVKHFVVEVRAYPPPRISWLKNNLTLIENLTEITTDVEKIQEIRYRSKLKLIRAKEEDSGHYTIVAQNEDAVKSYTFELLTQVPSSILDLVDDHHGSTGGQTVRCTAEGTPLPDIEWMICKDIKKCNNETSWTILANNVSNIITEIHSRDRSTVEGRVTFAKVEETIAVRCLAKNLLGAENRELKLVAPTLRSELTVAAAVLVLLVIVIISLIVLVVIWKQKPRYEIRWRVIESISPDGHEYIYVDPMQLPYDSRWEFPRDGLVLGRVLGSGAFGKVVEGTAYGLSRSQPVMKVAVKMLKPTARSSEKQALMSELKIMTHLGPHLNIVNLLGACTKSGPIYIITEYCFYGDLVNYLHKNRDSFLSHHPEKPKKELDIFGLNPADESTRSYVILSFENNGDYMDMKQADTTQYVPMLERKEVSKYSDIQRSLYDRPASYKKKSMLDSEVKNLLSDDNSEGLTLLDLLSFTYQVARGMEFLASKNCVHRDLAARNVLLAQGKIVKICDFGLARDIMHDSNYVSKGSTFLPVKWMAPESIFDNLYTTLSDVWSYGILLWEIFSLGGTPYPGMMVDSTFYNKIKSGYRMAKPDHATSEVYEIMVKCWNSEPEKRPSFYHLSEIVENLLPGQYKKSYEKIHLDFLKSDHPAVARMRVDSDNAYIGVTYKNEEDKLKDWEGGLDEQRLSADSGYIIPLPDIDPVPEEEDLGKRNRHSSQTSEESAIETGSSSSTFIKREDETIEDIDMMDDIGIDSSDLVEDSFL

Compound `CNC(=O)Oc1cc(C)c(/C=C/c2cncc(C(=O)NC)c2)c(C)c1` has an inhibition [1] of 3.53%, an inhibition [2] of -6.68% and an inhibition [3] of 2.38%. For the same compound, the inhibition [4] was 3.06%, the inhibition [5] was 4.08% and the inhibition [6] was 28.3%. The inhibition [7] was 4.17%, the inhibition [8] was 32.4% and the inhibition [9] was 14.3%. It also gave an inhibition [10] of 51.1%, an inhibition [11] of 6.27% and an inhibition [12] of 6.14%. The inhibition [13] was 3.13%, the inhibition [14] was 3.08% and the inhibition [15] was 3.12%. The inhibition [16] was 2.02%, the inhibition [17] was 0.99% and the inhibition [18] was 1.69%. For the same compound, the inhibition [19] was 3.98%, the inhibition [20] was -1.5% and the inhibition [21] was 1.67%. For the same compound, the inhibition [22] was 1.34%, the inhibition [23] was 0.21% and the inhibition [24] was -1.11%. For the same compound, the inhibition [25] was -0.28%, the inhibition [26] was 4.06% and the inhibition [27] was 12.7%. For the same compound, the inhibition [28] was 63.5%, the inhibition [29] was 4.33% and the inhibition [30] was -0.14%. The inhibition [31] was 1.64%, the inhibition [32] was -1.04% and the inhibition [33] was 2.06%. It also gave an inhibition [34] of 14.4%, an inhibition [35] of 6.81% and an inhibition [36] of 41%. It also gave an inhibition [37] of 3.84%, an inhibition [38] of 5.56% and an inhibition [39] of 13.7%. For the same compound, the inhibition [40] was 57.1%, the inhibition [41] was 9.47% and the inhibition [42] was 52.3%. For the same compound, the inhibition [43] was 1.05%, the inhibition [44] was 0.84% and the inhibition [45] was -2.86%. It also gave an inhibition [46] of -0.63%, an inhibition [47] of 1.43% and an inhibition [48] of 4.49%. For the same compound, the inhibition [49] was 12.5%, the inhibition [50] was 42.2% and the inhibition [51] was 2.6%. For the same compound, the inhibition [52] was 13.1%, the inhibition [53] was 3.98% and the inhibition [54] was 4.15%. It also gave an inhibition [55] of 13.5% and an inhibition [56] of 52.3%.

Reference: ChEMBL document CHEMBL1961873, “Compounds: GSK PKIS; Assays: Nanosyn kinase panel” (2012)
